# In PubChem BioAssay (NCI):
# This is part of a sample that, as a whole, favours compounds with a hit. Of some 83,000 tested, about 20% had one in any assay.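 Treatment: one concentration, 48 hours, 96-well format. Scoring: percent growth, with anything below 10 considered active.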 The source made the active and inactive calls.
# Tested on: SK-MEL-5 melanoma
# Test: NCI-60 one-dose screen, 48 h (100 = growth as untreated, 0 = no growth, -100 = all killed)
# Details: 10 µM unless noted
row,Structure (SMILES),growth
1,CCCCCCCC[C@@H]1N[C@@H](C(=O)OC)Cc2c1[nH]c1ccccc21,97.3% (inactive)
2,COC(=O)c1cc(N=C2NC(=O)/C(=C/C=C/c3ccccc3)S2)ccc1O,30.1% (inactive)
3,CSc1nnc(-c2cc3c([nH]c4ccccc43)c(-c3cccc(O)c3)n2)n1-c1ccccc1,19.9% (inactive)
4,Cc1ccc(-c2nc([P+](c3ccccc3)(c3ccccc3)c3ccccc3)c(S(=O)(=O)c3ccc(C)cc3)o2)cc1,48.7% (inactive)
5,O=S(=O)(NCCNc1nccc(-c2c(-c3ccc(F)c(O)c3)nc3occn23)n1)c1ccc(Cl)cc1,60.9% (inactive)
6,COc1ccc2c(c1)c(-c1nc(-c3c[nH]c4ccncc34)cs1)cn2C,-97.4% (active)
7,CC(C)c1ccc(C(=O)Nc2nc3ccc(O)c(CN(C)C)c3s2)cc1,74.4% (inactive)
8,O=C1Nc2ccccc2/C1=C/c1nc2ccccc2c(=O)[nH]1,94.4% (inactive)
9,O=C(c1ccccc1)c1ccc(C2CCCCC2)cc1,96.6% (inactive)
10,C=CC(=O)N1CCN(c2cccc(Oc3nccc(Nc4nnc(-c5ccc(Br)cc5)s4)n3)c2)CC1,42.7% (inactive)
11,O=C1C(Cl)=C(Nc2ccc(S(=O)(=O)N3CCOCC3)cc2)C(=O)c2ccccc21,86.8% (inactive)
12,CCOC(=O)C1=C(C)NC(=O)NC1c1c(Cl)n(CCCl)c2ccccc12 (stereo not given),102% (inactive)
13,CCCC/C=C/[C@@H]1C[C@H]1CCO,99.3% (inactive)
14,C=C(CBr)[C@@H]1CC[C@]2(C(=O)O)CC[C@]3(C)[C@H](CC[C@@H]4[C@@]5(C)CCC(=O)C(C)(C)[C@@H]5CC[C@]43C)[C@@H]12,50.5% (inactive)
15,CC/C=C\C[C@H](O)C/C=C1/C(=O)C=C[C@@H]1C/C=C\CCCC(=O)N(C)C,-88.6% (active)
16,CNC(=O)c1[nH]cc(-c2ccc(OC)cc2)c1-c1cc(OC)c2c(c1OC)OCO2,100% (inactive)
17,O=C(/C=C/c1cccs1)Nc1ncc(Cc2ccccc2F)s1,6.05% (active)
18,CCCn1cc2c(=O)nc3sc(Cc4ccccc4)c(C)n3c2n1,107% (inactive)
19,CCC(C)N(CCNc1cc(OC)cc2cccnc12)CC(C)C (stereo not given),103% (inactive)
20,C1CCC([PH+](C2CCCCC2)C2CCCCC2[PH+](C2CCCCC2)C2CCCCC2)CC1.[Au].[CH-]1CCCCC1C1CCCC[N-]1 (stereo not given),-98% (active)

row,Structure (SMILES),growth
1,O=C1/C(=C/c2ccccc2Br)COc2ccc(O)cc21,94.6% (inactive)
2,O=C(Nc1ccccc1O)c1ccc(CNC(=O)c2sccc2Nc2ccnc(C(F)(F)F)c2)cc1,25.1% (inactive)
3,N#Cc1c(-c2ccc(Cl)cc2)nc(NN2C(=O)c3ccccc3C2=O)nc1N1CCOCC1,101% (inactive)
4,O=C(OC(CO)C(=O)NC12CC3CC(CC(C3)C1)C2)c1ccc(Cl)cc1 (stereo not given),98.3% (inactive)
5,COc1ccc(/C=N/C2=C(C#N)C(c3ccccc3)c3ccc4ccccc4c3O2)cc1 (stereo not given),16.3% (inactive)
6,CC(C)c1ccc(C(=O)Nc2sc3c(c2C(N)=O)CCC(=O)C3)cc1,-62.8% (active)
7,N=C(N)c1ccc(-c2ccc(-c3ccc(Cl)cc3Cl)s2)cc1,89.3% (inactive)
8,O=C(/C=C/c1cccc(Cl)c1)c1ccc(Nc2nc(Nc3ccc(F)cc3)nc(Nc3ccc(Cl)cc3)n2)cc1,90.7% (inactive)
9,COc1c(B(O)O)cccc1-c1nc2c(F)cc3[nH]ncc3c2c2c1CCCC2,-26.3% (active)
10,N#Cc1ccc(O)c(C2=NCC(c3ccccc3)O2)c1 (stereo not given),39.1% (inactive)
11,COC(=O)c1nc(-c2ccccc2)oc1S(=O)(=O)Cc1ccccc1,93.4% (inactive)
12,OCCn1cc(-c2nc(-c3c[nH]c4ncccc34)cs2)c2cc(F)ccc21,63% (inactive)
13,O=[N+]([O-])c1cccc(-c2nc3cc4nc5ccccc5[nH]c4cc3n2)c1,96.4% (inactive)
14,CN(C)c1ccc(C(=O)OCCCCCCl)cc1,98.5% (inactive)
15,CC(C)COc1nc2c(c(=O)n(C)c(=O)n2C)n1C,86.7% (inactive)
16,Nc1nc(-c2ccc(Cl)cc2)nc2c1sc(=S)n2-c1ccccc1,36.8% (inactive)
17,Cc1ccc(NC(=O)c2sc3nc(C)c(Br)c(C)c3c2N)cc1,73.1% (inactive)
18,Cc1cc(N2CCCCC2)cc(C)c1-c1csc(NC(=O)c2ccncc2)n1,-8.97% (active)
19,CCN1C(=S)N(c2ccccc2)C2C1NN=c1s/c(=C3\C(=O)N(C(C)C)c4ccccc43)c(=O)n12 (stereo not given),92.1% (inactive)
20,O=C(N(c1ccccc1)c1ccccc1)n1cc(I)c2nc(Cl)nc(Cl)c21,63.9% (inactive)
